# PubChem BioAssay (NCI)
# The panel holds about 83,000 compounds, 20% with a hit somewhere; the sample as a whole holds those more often.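 Plates (96-well) were seeded with cells, treated with compound at one concentration, and incubated for 48 hours before percent growth was determined.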 A number with no mark means an inactive call. Active and inactive are the calls of the source.
# Test system: HCT-116 colon
# Experiment: NCI-60 one-dose screen, 48 h (100 = growth as untreated, 0 = no growth, -100 = all killed)
# Details: 10 µM unless noted
# Description: Growth inhibition of the HCT-116 human tumor cell line is measured as a screen for anti-cancer activity. Cells are grown in 96 well plates and exposed to the test compound for 48 hours. Compounds are tested at a single concentration, which is 10^-5 M for most compounds. The reported endpoint is percent growth (GI% or GIPRCNT), where numbers from 0 - 100% represent growth inhibition, and numbers from -100% - 0 represent cell death. For example, a value of 40 represents 60% growth inhibition. A value of 0 means no net growth occurred over the course of the experiment. A value of -40 indicates 40% of cells at the beginning of the experiment died by the end of the experiment. A value of -100 means all cells are dead at the end of the experiment.
# NCI-60 Human Tumor Cell Lines Screen was performed using the standard one-dose NCI protocol, which is described in more detail at https://dtp.cancer.gov/discovery_development/nci-60/default.htm.
# Compounds with GIPRCNT values below 10 were considered active. Activity score was based on GIPRCNT using the following formula: […]
# Score is 0 for GIPRCNT values of 100 or above, 50 for GIPRCNT values of 0, and 100 for GIPRCNT values of -100.
row,Compound,growth
1,Cc1nc(/N=C(\N)NC(=O)Nc2ccccc2Cl)sc1C,28.5%
2,Cc1ccc(-c2nc(SCC(=O)Nc3nc(-c4ccc(Cl)cc4)cs3)[nH]c(=O)c2C#N)cc1,91.6%
3,O=C(Nc1ccc(F)cc1F)c1cc(F)ccc1O,12.8%
4,OC(c1ccccc1)C(NC(Cc1ccccc1)c1ccccc1)c1ccccc1 (stereo not given),77.1%
5,COc1cc(CCC[P+](c2ccccc2)(c2ccccc2)c2ccccc2)c(OC)c2c1OCO2,16.4%
6,COc1cc(C(=O)/C=C/c2sc(Cl)nc2Cl)cc(OC)c1OC,-54.3% (active)
7,COc1ccc(OC)c(/C=C2\Oc3cc(OCCN4CCC(Cc5ccccc5)CC4)ccc3C2=O)c1,73%
8,CC1=C([Se]CC(OC(=O)[C@@H](CSSC(C)(C)C)NC(=O)OC(C)(C)C)C(=O)NC(C)(C)C)C(=O)c2ccccc2C1=O (stereo not given in full),-73.8% (active)
9,CCOC(=O)c1cn2ncnc(Oc3ccc(NC(=O)NCCN4CCN(C)CC4)c(Cl)c3)c2c1C,45.3%
10,C=C1C(=O)O[C@H]2[C@H]1CC/C(COC(=O)NCCOCCOCC(=O)Nc1ccc(OC)c(C(N)=O)c1O)=C\CC[C@@]1(C)O[C@@H]21,32.8%
11,COc1ccc2[nH]c(-c3ccccc3)c(/C=C(\C#N)S(=O)(=O)c3ccccc3)c2c1,31.4%
12,CCCCCCCNC(=O)CCCNc1ncnc2c1ncn2-c1cccc(C(C)O)c1 (stereo not given),104%
13,COc1ccc(/C=C/c2c(C(=O)/C=C/c3ccc(Cl)cc3)c(C)nc3ccccc23)cc1,-64.6% (active)
14,CCc1cccc2c1S/C(=C/c1ccc(Cl)cc1)C2=O,91.8%
15,COc1ccc(OC)c(/C=C/C(=O)N/N=C/c2ccccc2)c1,14.2%
16,N#Cc1cccc(NC(=O)c2cc(-c3ccc(F)cc3F)ccc2O)c1,7.36% (active)
17,CCOc1cccc(NC2=C(Br)C(=O)C(C)=C(C)C2=O)c1,52%
18,Oc1ccc(Cl)cc1Cc1cc(Cl)cc(Cl)c1O,37.1%
19,Cc1ccc(C(=O)NN2C(=O)CSC2c2ccc(Cl)cc2)cn1 (stereo not given),96%
20,COc1cc2cc(Oc3ccc(NC(=O)Nc4cccc(C(F)(F)F)c4)cc3)c(C)nc2cc1OCCN1CCOCC1,17.4%

row,Compound,growth
1,O=C(Nc1c2ccccc2nc2ccccc12)c1ccccc1CN1C(=O)c2ccccc2C1=O,16.1%
2,COC(=O)[C@H](C)NC(=O)NC(=O)NC(=O)CI,98.6%
3,COc1ccc(C2NC(=O)C(C#N)c3c2sc2c(F)cccc32)c(OC)c1 (stereo not given),23.8%
4,NC1=C(c2nn[nH]n2)C(c2ccccc2Cl)c2ccc3ccccc3c2O1 (stereo not given),63.1%
5,CC1=NN(c2ccc(S(=O)(=O)O)cc2)C(=O)C1N=Nc1ccc(-c2ccc(N=Nc3ccc(OS(=O)(=O)c4ccc(C)cc4)cc3)c(S(=O)(=O)O)c2)cc1 (stereo not given),93.9%
6,OC(COc1ccccc1Cl)CN1CCN(c2cccc(Cl)c2)CC1 (stereo not given),98.3%
7,Cc1nc2ccccc2n1-c1ncnc2c1CC(C)c1ccccc1N2C (stereo not given),96.2%
8,O=c1c2cc(F)ccc2sc2c(N3CCNCC3)nc3ccc(F)cc3c12,-61.2% (active)
9,COc1cc(CCCO)c(OC)c(OC)c1OC,106%
10,Cc1ccc(-c2nc3c(c(-c4ccccc4)nn3-c3ccccc3)c(-c3ccc(O)cc3)c2C#N)cc1,42.4%
11,O=C(CSc1nccc(Nc2ccc(S(=O)(=O)Nc3nccs3)cc2)n1)c1ccc(C(F)(F)F)cc1,86.7%
12,O=c1cc(SCc2ccccc2)nc[nH]1,104%
13,Cc1cc2nc3cc(C)c(N)cc3[n+](-c3ccccc3)c2cc1N,33.1%
14,COc1cccc(-c2nc(-c3ccc(NS(=O)(=O)c4ccccc4)cc3)[nH]c2-c2ccnc(Br)c2)c1,17%
15,COc1cccc2nc3n(c12)C(c1c(F)cccc1F)SC3 (stereo not given),93.8%
16,Cc1ccc(/C=N\NC(=O)c2[nH]c3ccc(F)cc3c2-c2ccccc2)cc1,10.8%
17,C#C[C@]1(O)CC[C@H]2[C@@H]3CC=C4c5sc(Nc6ccccc6)nc5CC[C@]4(C)[C@H]3CC[C@@]21C,-33.3% (active)
18,CCCCCCCCCCCCCCCCCC1OCC(COC(=O)O[C@]2(CC)C(=O)OCc3c2cc2n(c3=O)Cc3cc4ccccc4nc3-2)O1 (stereo not given in full),66.8%
19,COc1ccc(C2CC(c3ccc(Nc4ccnc5cc(Cl)ccc45)cc3)=NN2C=O)cc1 (stereo not given),55.7%
20,CN1C(=O)CNC(=O)[C@H](NC(=O)c2nc3ccccc3cc2O)CSSC[C@H]1C(=O)NCCCc1nc2ccccc2cc1O,70%
